Records with an inconclusive call do not appear. The source made the active and inactive calls. Calls come from the whole dose curve; as a rule, active = well fitted cell-killing curve with a large enough effect; inconclusive = small, poorly fitted or top-dose-only effect, or effect the other way; inactive = flat fitted curve, though single readings scatter.
Each compound was assayed on Tov-21-G (assay: Primary qHTS to identify gynecologic anti-cancer compounds using libraries of approved drugs and bioactive compounds (AID 1345084; note: nearly all actives have a fitted effect of over 55% in size)). Details: Gynecologic cancer cell panel viability, ATPlite luminescence, 48 h; series mostly up to 57.5 µM; activity change, negative = cytotoxicity: at the top concentration.
Summary of the method: (§1)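 Cytotoxicity screen measuring ATP content by luciferase luminescence. Each compound is applied at five concentrations for 48 h at 37 C with 5% CO2.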
% is set by controls: 0 for no effect and ±100 for the full control effect; potency is the fitted concentration of half-maximal effect.

Q: How did the “activity change, negative = cytotoxicity” value turn out when `CCC/C=C\C=C/CCc1cc(O)c([C@@H]2O[C@H](CO)[C@@H](O)[C@H](O)[C@H]2O)c(O)c1C(=O)OC` was run?
A: 1.12% [at 25.3 µM] (inactive)

Q: Which “activity change, negative = cytotoxicity” value does the source give for `C=CC(=O)N1CCN(C(=O)CNc2cc(-c3ccccc3Cl)c(Cl)cc2OC)CC1` here?
A: -14.5% (inactive)

Q: With `CCCNCCc1ccc(NS(=O)(=O)c2ccc(OC(F)(F)F)cc2)cc1` as the compound, how does the “activity change, negative = cytotoxicity” value read?
A: 10.1% (inactive)

Q: For `COc1cccc(N2CCN(C3=Nc4c(F)cccc4[C@H](CC(=O)O)N3c3cc(C(F)(F)F)ccc3OC)CC2)c1`, which “activity change, negative = cytotoxicity” value is on record?
A: 8.59% (inactive)

Q: Which “activity change, negative = cytotoxicity” value does the source give for `N#Cc1ccc2ncnc(NCCc3ccccc3)c2c1` here?
A: 19.7% (inactive)

Q: `C=C1/C(=C/C=C2\CCC[C@]3(C)[C@@H]([C@H](C)/C=C/[C@@H](C)C(C)C)CC[C@@H]23)C[C@@H](O)C[C@@H]1O` was tested. Which “activity change, negative = cytotoxicity” value did it give?
A: 0.196% (inactive)

Q: Which Potency does the source give for `COc1ccc(Cl)c(Nc2ncnc3cc(OCC4CCN(C)CC4)c(OC)cc23)c1` here?
A: 3.16 µM (active)

Q: With `C=CC(C)(C)c1[nH]c2ccccc2c1C[C@@H]1NC(=O)[C@H](C)NC1=O` as the compound, how does the “activity change, negative = cytotoxicity” value read?
A: -1.23% [at 38.5 µM] (inactive)

Each compound was assayed on Tov112D in the same assay as above. Details: Gynecologic cancer cell panel viability, ATPlite luminescence, 48 h; series mostly up to 57.5 µM; activity change, negative = cytotoxicity: at the top concentration.
Summary of the method: as §1

Q: How did the Potency turn out when `Nc1ncnc2c1nc(Cl)n2C1OC2COP(=O)(O)OC2C1O` (stereo not drawn) was run?
A: 5.01 µM (active)

Q: How did the “activity change, negative = cytotoxicity” value turn out when `CCCCNc1ncc(-c2ccc(CN3CCOCC3)cn2)c(NC2CCC(O)CC2)n1` (stereo not drawn) was run?
A: -4.54% [at 25.3 µM] (inactive)

Q: How did the “activity change, negative = cytotoxicity” value turn out when `CC(C)C[C@@H]1NC(=O)[C@@H]2C[C@@]34C[C@@H]5[C@@]6(C)CCCC(C)(C)C6CC[C@@]5(C)N(c5ccccc53)[C@H]4N2C1=O` (stereo partly drawn) was run?
A: -24.7% [at 25.3 µM] (inactive)

Q: `CC(=O)OC1CC(C)(C(=O)O)CC2C3=CC(=O)C4C5(C)CCC(OC6OC(C(=O)O)C(O)C(O)C6OC6OC(C(=O)O)C(O)C(O)C6O)C(C)(C)C5CCC4(C)C3(C)CCC12C` (stereo not drawn) was tested. Which activity change, negative = cytotoxicity did it give?
A: -0.209% [at 11.6 µM] (inactive)

Q: Which “activity change, negative = cytotoxicity” value does the source give for `Cc1cn(CCN2CCN(c3ccccc3-c3cc(C#N)cc(C(=O)NCCCN4CCCC4)c3)CC2)c2ccccc12` here?
A: 20.5% (inactive)

Q: For `CN(C)Cc1ccc(-c2cnn3c(-c4cccc(NC(=O)c5cccc(C(F)(F)F)c5)c4)ccnc23)cc1`, which “activity change, negative = cytotoxicity” value is on record?
A: 18.3% (inactive)

Q: With `CC[C@@H](Nc1c(Nc2cccc(C(=O)N(C)C)c2O)c(=O)c1=O)c1cc(C(C)C)co1` as the compound, how does the “activity change, negative = cytotoxicity” value read?
A: 6.22% (inactive)

Q: For `O=C(O)c1ccc(S(=O)(=O)N(Cc2ccc(OC(F)(F)F)cc2)c2ncc(C(F)(F)F)cc2Cl)cc1`, which “activity change, negative = cytotoxicity” value is on record?
A: 5.9% (inactive)

Q: How did the “activity change, negative = cytotoxicity” value turn out when `Cc1[nH]c2ccccc2c1CCNC(=O)c1cccs1` was run?
A: -3.86% (inactive)

Q: Which “activity change, negative = cytotoxicity” value does the source give for `CC(=O)O[C@H]1CC[C@]2(C)[C@H]3CC[C@]4(C)Oc5oc(C)cc(=O)c5C[C@H]4[C@]3(C)CC[C@H]2C1(C)C` here?
A: 2.34% [at 25.3 µM] (inactive)

Q: Which “activity change, negative = cytotoxicity” value does the source give for `C=C1C(=O)OC2/C=C(\CO)CC/C=C(\C=O)C(O)C(OC(=O)C(C)CC)C12` (stereo not drawn) here?
A: -1.19% [at 38.5 µM] (inactive)

Q: `COc1ccc2c(NC(=O)Nc3cccc(C(F)(F)F)n3)ccnc2c1` was tested. Which “activity change, negative = cytotoxicity” value did it give?
A: 28.6% (inactive)

Q: For `CCC(C)CNCC(=O)N1CCc2sccc2C1COc1cccc(C)c1` (stereo not drawn), which “activity change, negative = cytotoxicity” value is on record?
A: -0.0556% (inactive)

Q: Which “activity change, negative = cytotoxicity” value does the source give for `CCN(CC)C(=O)C(c1ccccc1)N1CCN(c2ccc(NC(=O)c3ccccc3-c3cccnc3)cc2F)CC1` (stereo not drawn) here?
A: 10.4% (inactive)

Q: How did the “activity change, negative = cytotoxicity” value turn out when `CC(=O)C=C=C1C(C)(C)CC(O)CC1(C)O[C@@H]1O[C@H](CO[C@H]2OC[C@](O)(CO)[C@H]2O)[C@@H](O)[C@H](O)[C@H]1O` (stereo partly drawn) was run?
A: -1.5% [at 25.3 µM] (inactive)

Q: `CNCCC(c1cccs1)c1ccc(O)c2ccccc12` (stereo not drawn) was tested. Which “activity change, negative = cytotoxicity” value did it give?
A: 8.97% (inactive)

Q: With `COc1ccc(C[C@H]2COC(=O)[C@@H]2Cc2ccc(O[C@@H]3O[C@H](CO)[C@@H](O)[C@H](O)[C@H]3O)c(OC)c2)cc1OC` as the compound, how does the “activity change, negative = cytotoxicity” value read?
A: -18.6% [at 25.3 µM] (inactive)

Q: With `Fc1ccc(-c2nc(-c3ccccc3F)[nH]c2-c2ccncc2)cc1` as the compound, how does the “activity change, negative = cytotoxicity” value read?
A: 24.9% (inactive)

Q: How did the “activity change, negative = cytotoxicity” value turn out when `C=C1C(=O)O[C@@H]2/C=C(\CO)CC/C=C(/C=O)C[C@H](O)[C@@H]12` was run?
A: -12.9% (inactive)

Q: For `O=c1cc(OCc2ccc(F)cc2)ccn1-c1ccc(OCCN2CCCC2)cc1`, which “activity change, negative = cytotoxicity” value is on record?
A: -0.591% (inactive)

Q: Which “activity change, negative = cytotoxicity” value does the source give for `CCc1cnc(N2CCC(c3nc(COc4ccc(-n5cnnn5)cc4)cs3)CC2)nc1` here?
A: -21.2% (inactive)

Q: For `COc1ccc(NC(=O)c2ccc(-c3ccc(C(=N)N)cc3C)cc2)cc1N1CCN(C)CC1`, which “activity change, negative = cytotoxicity” value is on record?
A: 3.37% (inactive)

Q: How did the “activity change, negative = cytotoxicity” value turn out when `CC1(NC(=O)c2ccc(C#Cc3cccc(F)c3)cn2)COC1` was run?
A: -1.7% (inactive)

Q: Which “activity change, negative = cytotoxicity” value does the source give for `CC(=O)OC1CC(C)C2(CCC3(CC(=O)OC3O)O2)C2(C)CCCC(C)(C)C12` (stereo not drawn) here?
A: 2.57% [at 25.3 µM] (inactive)

Q: With `c1cc(NC2CCNCC2)nc(-c2cnc3ccccn23)c1` as the compound, how does the Potency read?
A: 20 µM (active)

Q: How did the “activity change, negative = cytotoxicity” value turn out when `CCCn1ncc(CN2CCCC(C(=O)c3cccc(OC(C)C)c3)C2)c1C` (stereo not drawn) was run?
A: -13.1% (inactive)

Q: For `COc1ccc2nccc(C(=O)CC[C@@H]3CCN(CC#Cc4cc(F)cc(F)c4F)C[C@@H]3C(=O)O)c2c1`, which “activity change, negative = cytotoxicity” value is on record?
A: 20.9% (inactive)

Q: How did the activity change, negative = cytotoxicity turn out when `C[C@@H]1O[C@@H](O[C@H]2CC[C@@]3(C)C(CC[C@]4(C)C3CC=C3[C@@H]5CC(C)(C)CC[C@]5(C(=O)O[C@@H]5O[C@H](CO)[C@@H](O)[C@H](O)[C@H]5O)CC[C@]34C)[C@]2(C)CO)[C@H](O)[C@H](O[C@@H]2O[C@H](CO)[C@@H](O)[C@H](O)[C@H]2O)[C@H]1O` (stereo partly drawn) was run?
A: 1.58% [at 11.6 µM] (inactive)

Q: With `Cc1cc2c(cc1N1C(=O)c3cccc4c(CCCO)ccc(c34)C1=O)n(C)c(=O)n2C` as the compound, how does the “activity change, negative = cytotoxicity” value read?
A: -33.6% [at 25.3 µM] (inactive)

Q: `CCOC(=O)c1cnn(-c2ccccc2)c1NC(=O)c1cc2nc(-c3ccco3)cc(C(F)(F)Cl)n2n1` was tested. Which “activity change, negative = cytotoxicity” value did it give?
A: 7.08% (inactive)

Q: How did the “activity change, negative = cytotoxicity” value turn out when `O=C(C(Cc1cccc(C(F)(F)F)c1)NS(=O)(=O)c1cc(F)c2c(c1)CCNC2)N1CCCC1` (stereo not drawn) was run?
A: 0.297% (inactive)

Q: Which activity change, negative = cytotoxicity does the source give for `CC(=O)O[C@@H]1C[C@]2(C)[C@@]3(CCC4[C@@]5(C)CC[C@H](O[C@@H]6O[C@H](C(=O)O)[C@@H](O)[C@H](OC7OC(CO)C(O)C(O)[C@H]7O[C@@H]7O[C@@H](C)[C@H](O)[C@@H](O)[C@H]7O[C@@H]7OC[C@](O)(CO)[C@H]7O)[C@H]6OC6OC(CO)C(O)C(O)C6O)C(C)(C)C5CC[C@]42C)OC[C@@]12CCC(C)(C)CC23` (stereo partly drawn) here?
A: -4.27% [at 6.55 µM] (inactive)

Q: With `CCC/C=C\C=C/CCc1cc(O)c([C@@H]2O[C@H](CO)[C@@H](O)[C@H](O)[C@H]2O)c(O)c1C(=O)OC` as the compound, how does the “activity change, negative = cytotoxicity” value read?
A: 2.46% [at 25.3 µM] (inactive)

Q: With `C=CC(=O)N1CCN(C(=O)CNc2cc(-c3ccccc3Cl)c(Cl)cc2OC)CC1` as the compound, how does the “activity change, negative = cytotoxicity” value read?
A: -25% (inactive)

Q: For `CCCNCCc1ccc(NS(=O)(=O)c2ccc(OC(F)(F)F)cc2)cc1`, which “activity change, negative = cytotoxicity” value is on record?
A: -0.596% (inactive)

Q: How did the “activity change, negative = cytotoxicity” value turn out when `COc1cccc(N2CCN(C3=Nc4c(F)cccc4[C@H](CC(=O)O)N3c3cc(C(F)(F)F)ccc3OC)CC2)c1` was run?
A: 8.57% (inactive)

Q: For `N#Cc1ccc2ncnc(NCCc3ccccc3)c2c1`, which “activity change, negative = cytotoxicity” value is on record?
A: 1.35% (inactive)

Q: For `C=C1/C(=C/C=C2\CCC[C@]3(C)[C@@H]([C@H](C)/C=C/[C@@H](C)C(C)C)CC[C@@H]23)C[C@@H](O)C[C@@H]1O`, which “activity change, negative = cytotoxicity” value is on record?
A: 7.54% (inactive)

Q: `COc1ccc(Cl)c(Nc2ncnc3cc(OCC4CCN(C)CC4)c(OC)cc23)c1` was tested. Which “activity change, negative = cytotoxicity” value did it give?
A: -26.8% (inactive)

Q: Which “activity change, negative = cytotoxicity” value does the source give for `C=CC(C)(C)c1[nH]c2ccccc2c1C[C@@H]1NC(=O)[C@H](C)NC1=O` here?
A: -1.53% [at 38.5 µM] (inactive)

Reference: PubChem BioAssay (NCATS)
